Reference: the supplement of paper PMC13380429
A number with no mark means an inactive call.

System: Vero E6 infected with SARS-CoV-2
Assay: inhibition of SARS-CoV-2 cytopathic effect; higher = more antiviral protection, active = above 15
Settings: 48 h

Cc1[nH]c2ccccc2c1CCNCc1ccc(/C=C/C(=O)NO)cc1 [panobinostat]
inhibition of SARS-CoV-2 cytopathic effect (1 nM): -1%
inhibition of SARS-CoV-2 cytopathic effect (8.33 nM): -0.99%
inhibition of SARS-CoV-2 cytopathic effect (100 nM): -7.01%
inhibition of SARS-CoV-2 cytopathic effect (833.33 nM): -13.3%
inhibition of SARS-CoV-2 cytopathic effect (10000 nM): -14.4%

CC(C)(C)NCC(O)COc1cc(Cl)ccc1Cl (stereo not given) [cloranolol]
inhibition of SARS-CoV-2 cytopathic effect (1 nM): -3.31%
inhibition of SARS-CoV-2 cytopathic effect (8.33 nM): -3.27%
inhibition of SARS-CoV-2 cytopathic effect (100 nM): -3.87%
inhibition of SARS-CoV-2 cytopathic effect (833.33 nM): -3.29%
inhibition of SARS-CoV-2 cytopathic effect (10000 nM): -8.51%

O=c1c(O)c(-c2ccc(O)cc2O)oc2cc(O)cc(O)c12 [morin]
inhibition of SARS-CoV-2 cytopathic effect (1 nM): -1.74%
inhibition of SARS-CoV-2 cytopathic effect (8.33 nM): -0.07%
inhibition of SARS-CoV-2 cytopathic effect (100 nM): -0.4%
inhibition of SARS-CoV-2 cytopathic effect (833.33 nM): -4.13%
inhibition of SARS-CoV-2 cytopathic effect (10000 nM): 0.27%

NC(=O)c1cnccn1 [pyrazinamide]
inhibition of SARS-CoV-2 cytopathic effect (1 nM): -9.22%
inhibition of SARS-CoV-2 cytopathic effect (8.33 nM): -8.44%
inhibition of SARS-CoV-2 cytopathic effect (100 nM): -5.67%
inhibition of SARS-CoV-2 cytopathic effect (833.33 nM): -9.11%
inhibition of SARS-CoV-2 cytopathic effect (10000 nM): -9.96%

Cc1cccc(Nc2cc(Cl)nc(SCC(=O)O)n2)c1C [pirinixic-acid]
inhibition of SARS-CoV-2 cytopathic effect (1 nM): -0.9%
inhibition of SARS-CoV-2 cytopathic effect (8.33 nM): -0.95%
inhibition of SARS-CoV-2 cytopathic effect (100 nM): -1.99%
inhibition of SARS-CoV-2 cytopathic effect (833.33 nM): -0.44%
inhibition of SARS-CoV-2 cytopathic effect (10000 nM): 2.81%

CC(C)C(=O)OC[C@H]1O[C@@H](n2ccc(N)nc2=O)[C@](C)(F)[C@@H]1OC(=O)C(C)C [mericitabine]
inhibition of SARS-CoV-2 cytopathic effect (1 nM): -0.35%
inhibition of SARS-CoV-2 cytopathic effect (8.33 nM): -2.22%
inhibition of SARS-CoV-2 cytopathic effect (100 nM): 2.05%
inhibition of SARS-CoV-2 cytopathic effect (833.33 nM): -0.85%
inhibition of SARS-CoV-2 cytopathic effect (10000 nM): 1.88%

CCCCCC(O)CCCC(=O)O (stereo not given)
inhibition of SARS-CoV-2 cytopathic effect (1 nM): -2.76%
inhibition of SARS-CoV-2 cytopathic effect (8.33 nM): -6.54%
inhibition of SARS-CoV-2 cytopathic effect (100 nM): -3.55%
inhibition of SARS-CoV-2 cytopathic effect (833.33 nM): -1.75%
inhibition of SARS-CoV-2 cytopathic effect (10000 nM): -6.15%

O=c1oc2ccccc2c(O)c1Cc1c(O)c2ccccc2oc1=O [dicoumarol]
inhibition of SARS-CoV-2 cytopathic effect (1 nM): 0.87%
inhibition of SARS-CoV-2 cytopathic effect (8.33 nM): 0.88%
inhibition of SARS-CoV-2 cytopathic effect (100 nM): -0.82%
inhibition of SARS-CoV-2 cytopathic effect (833.33 nM): 1.35%
inhibition of SARS-CoV-2 cytopathic effect (10000 nM): 3.32%

Cc1onc(O)c1C[C@@H](N)C(=O)O (racemic)
inhibition of SARS-CoV-2 cytopathic effect (1 nM): 0.825%
inhibition of SARS-CoV-2 cytopathic effect (8.33 nM): 1.39%
inhibition of SARS-CoV-2 cytopathic effect (100 nM): 2.15%
inhibition of SARS-CoV-2 cytopathic effect (833.33 nM): 2.51%
inhibition of SARS-CoV-2 cytopathic effect (10000 nM): 1.4%

CN(C)c1nc(N(C)C)nc(N(C)C)n1 [altretamine]
inhibition of SARS-CoV-2 cytopathic effect (1 nM): 2.31%
inhibition of SARS-CoV-2 cytopathic effect (8.33 nM): -1.41%
inhibition of SARS-CoV-2 cytopathic effect (100 nM): 0.54%
inhibition of SARS-CoV-2 cytopathic effect (833.33 nM): -0.29%
inhibition of SARS-CoV-2 cytopathic effect (10000 nM): 2.53%

CC(C)SC(=N)N [S-isopropylisothiourea]
inhibition of SARS-CoV-2 cytopathic effect (1 nM): 1.63%
inhibition of SARS-CoV-2 cytopathic effect (8.33 nM): 0.91%
inhibition of SARS-CoV-2 cytopathic effect (100 nM): 3.8%
inhibition of SARS-CoV-2 cytopathic effect (833.33 nM): 0.88%
inhibition of SARS-CoV-2 cytopathic effect (10000 nM): 2.04%

O=C1[C@@H]2[C@H]3CC[C@H](C3)[C@@H]2C(=O)N1CCCCN1CCN(c2ncccn2)CC1 [tandospirone]
inhibition of SARS-CoV-2 cytopathic effect (1 nM): 2.41%
inhibition of SARS-CoV-2 cytopathic effect (8.33 nM): 0.1%
inhibition of SARS-CoV-2 cytopathic effect (100 nM): -0.17%
inhibition of SARS-CoV-2 cytopathic effect (833.33 nM): 1.06%
inhibition of SARS-CoV-2 cytopathic effect (10000 nM): 0.15%

CCN(CC)C(=S)SSC(=S)N(CC)CC [disulfiram]
inhibition of SARS-CoV-2 cytopathic effect (1 nM): 1.63%
inhibition of SARS-CoV-2 cytopathic effect (8.33 nM): 1.79%
inhibition of SARS-CoV-2 cytopathic effect (100 nM): 1.68%
inhibition of SARS-CoV-2 cytopathic effect (833.33 nM): 26.5% (active)
inhibition of SARS-CoV-2 cytopathic effect (10000 nM): 13.2%

O=S1(=O)N[C@H]2CCCN2c2ccccc21
inhibition of SARS-CoV-2 cytopathic effect (1 nM): -9.82%
inhibition of SARS-CoV-2 cytopathic effect (8.33 nM): -6.86%
inhibition of SARS-CoV-2 cytopathic effect (100 nM): -6.43%
inhibition of SARS-CoV-2 cytopathic effect (833.33 nM): -8.3%
inhibition of SARS-CoV-2 cytopathic effect (10000 nM): -12.2%

COc1ccc2c(c1)c(CC(=O)O)c(C)n2C(=O)c1ccc(Cl)cc1 [indomethacin]
inhibition of SARS-CoV-2 cytopathic effect (1 nM): -1.21%
inhibition of SARS-CoV-2 cytopathic effect (8.33 nM): 0.75%
inhibition of SARS-CoV-2 cytopathic effect (100 nM): -0.25%
inhibition of SARS-CoV-2 cytopathic effect (833.33 nM): 0.83%
inhibition of SARS-CoV-2 cytopathic effect (10000 nM): 0.17%

COc1cc(/C=C2\CCC/C(=C\c3ccc(O)c(OC)c3)C2=O)ccc1O [cyclovalone]
inhibition of SARS-CoV-2 cytopathic effect (1 nM): -0.89%
inhibition of SARS-CoV-2 cytopathic effect (8.33 nM): 0.77%
inhibition of SARS-CoV-2 cytopathic effect (100 nM): 2.28%
inhibition of SARS-CoV-2 cytopathic effect (833.33 nM): 6.64%
inhibition of SARS-CoV-2 cytopathic effect (10000 nM): 29.5% (active)

O=[N+]([O-])c1ccc2nc(COCc3nc4ccc([N+](=O)[O-])cc4[nH]3)[nH]c2c1
inhibition of SARS-CoV-2 cytopathic effect (1 nM): -1.36%
inhibition of SARS-CoV-2 cytopathic effect (8.33 nM): -1.65%
inhibition of SARS-CoV-2 cytopathic effect (100 nM): -4.45%
inhibition of SARS-CoV-2 cytopathic effect (833.33 nM): 0.4%
inhibition of SARS-CoV-2 cytopathic effect (10000 nM): -0.17%

O=C1c2c(O)cccc2Cc2cccc(O)c21 [anthralin]
inhibition of SARS-CoV-2 cytopathic effect (1 nM): -1.32%
inhibition of SARS-CoV-2 cytopathic effect (8.33 nM): -2.05%
inhibition of SARS-CoV-2 cytopathic effect (100 nM): 0.93%
inhibition of SARS-CoV-2 cytopathic effect (833.33 nM): -2.71%
inhibition of SARS-CoV-2 cytopathic effect (10000 nM): -1.19%

Cc1c(C)c2c(c(C)c1OC(=O)CCC(=O)O)CC[C@@](C)(CCC[C@H](C)CCC[C@H](C)CCCC(C)C)O2 [D-alpha-tocopheryl-succinate]
inhibition of SARS-CoV-2 cytopathic effect (1 nM): -5.51%
inhibition of SARS-CoV-2 cytopathic effect (8.33 nM): -5.87%
inhibition of SARS-CoV-2 cytopathic effect (100 nM): -7.06%
inhibition of SARS-CoV-2 cytopathic effect (833.33 nM): -5.36%
inhibition of SARS-CoV-2 cytopathic effect (10000 nM): -2.64%

CC(O)CC(=O)O (stereo not drawn) [beta-hydroxybutyrate]
inhibition of SARS-CoV-2 cytopathic effect (1 nM): 7.02%
inhibition of SARS-CoV-2 cytopathic effect (8.33 nM): 2.5%
inhibition of SARS-CoV-2 cytopathic effect (100 nM): -2.77%
inhibition of SARS-CoV-2 cytopathic effect (833.33 nM): -2.16%
inhibition of SARS-CoV-2 cytopathic effect (10000 nM): -1.85%

CCCCC1=NC2(CCCC2)C(=O)N1Cc1ccc(-c2ccccc2-c2nnn[nH]2)cc1 [irbesartan]
inhibition of SARS-CoV-2 cytopathic effect (1 nM): -1.49%
inhibition of SARS-CoV-2 cytopathic effect (8.33 nM): -0.93%
inhibition of SARS-CoV-2 cytopathic effect (100 nM): 0.89%
inhibition of SARS-CoV-2 cytopathic effect (833.33 nM): 1.9%
inhibition of SARS-CoV-2 cytopathic effect (10000 nM): 0.85%
